Experimental findings from PubChem BioAssay (NCI) are described below.

The panel holds about 83,000 compounds, 20% with a hit somewhere; the sample as a whole holds those more often.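 The endpoint reported here, percent growth, reads 100 for growth as untreated, 0 for no net growth and -100 for all cells dead.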 A number with no mark means an inactive call. Calls of active or inactive are those of the source. How the source made its calls: active means growth percent below 10; inactive means the rest.

Some test systems named below: SR leukemia; RPMI-8226 leukemia; OVCAR-8 ovarian; OVCAR-5 ovarian; OVCAR-4 ovarian; SK-OV-3 ovarian; IGROV1 ovarian; OVCAR-3 ovarian; HS 578T breast; NCI/ADR-RES ovarian.
Common to all, as to experiment: NCI-60 one-dose screen, 48 h (100 = growth as untreated, 0 = no growth, -100 = all killed)
Holding throughout (settings): 10 µM unless noted

With `Cc1nn(-c2ccc(Cl)cc2)c2ncnc(N/N=C/c3cccc([N+](=O)[O-])c3)c12`, the growth is 51.3% in the test with SR leukemia; 66.3% in the test with RPMI-8226 leukemia; 99.7% in the test with OVCAR-8 ovarian; 106% in the test with OVCAR-5 ovarian; 94.5% in the test with OVCAR-4 ovarian; 104% with SK-OV-3 ovarian. Moreover, the growth in the test on IGROV1 ovarian is 94.7%; with OVCAR-3 ovarian it was 8.17% (active); in the test with HS 578T breast, 99.3%; in the test with NCI/ADR-RES ovarian it was 105%.

Take `N#Cc1c(-c2ccccc2)nc(SCC(=O)N2CCN(c3ccccc3)CC2)[nH]c1=O`: the growth was 90.6% in the test on SR leukemia; 95.7% in the test with RPMI-8226 leukemia; 97.9% with OVCAR-8 ovarian; 98.5% in the test on OVCAR-5 ovarian; 115% in the test on OVCAR-4 ovarian; 101% with SK-OV-3 ovarian. The growth in the test on IGROV1 ovarian was 112%; in the test with OVCAR-3 ovarian, 111%; in the test on HS 578T breast, 106%; in the test on NCI/ADR-RES ovarian, 101%.

On to `CCCCCCCCC(C)OC(=O)c1nn(C(C)=O)c2ccccc12` (stereo not given), for which the growth in the test on SR leukemia is 126%; in the test on RPMI-8226 leukemia it was 104%; in the test with OVCAR-8 ovarian, 95.7%; in the test with OVCAR-5 ovarian it was 104%; in the test on OVCAR-4 ovarian it was 99.1%; in the test on SK-OV-3 ovarian, 109%. The growth is 105% with IGROV1 ovarian, 110% in the test with OVCAR-3 ovarian, 101% in the test with HS 578T breast and 101% in the test on NCI/ADR-RES ovarian.

As for `COc1ccc(C(=O)c2cc(OC)c(OC)c(OC)c2OC)cc1O`, the growth with SR leukemia is 26.4%; with RPMI-8226 leukemia, 44.7%; in the test with OVCAR-8 ovarian it was 61.3%; in the test with OVCAR-5 ovarian, 92.8%; in the test on OVCAR-4 ovarian, 83.9%; with SK-OV-3 ovarian, 20.1%. Further, the growth in the test on IGROV1 ovarian is 57.4%; in the test on OVCAR-3 ovarian it was -21.8% (active); in the test with HS 578T breast, 16.3%; in the test with NCI/ADR-RES ovarian it was -8.84% (active).

`CCC(=O)Oc1ccc(/C(=C(/C)Cc2cccc(OC)c2)c2ccc(OCCN(C)C)cc2)cc1`: the growth in the test with SR leukemia is -0.896% (active); in the test on RPMI-8226 leukemia, 70.7%; with OVCAR-8 ovarian, 102%; with OVCAR-5 ovarian, 99.1%; in the test on OVCAR-4 ovarian it was 87.3%; in the test with SK-OV-3 ovarian it was 114%. The growth was 95.4% in the test with IGROV1 ovarian, 92% in the test on OVCAR-3 ovarian, 93.5% with HS 578T breast and 100% in the test on NCI/ADR-RES ovarian.

With `COc1ccc(/C=C\c2cc(OC)c(OC)c(OC)c2)cc1OC(=O)c1cccc(Cn2cc(CCOC(=O)c3cccc(Cn4nnc5c4C(=O)c4ccccc4C5=O)c3)nn2)c1`, the growth in the test with SR leukemia is 12.5%; in the test with RPMI-8226 leukemia, 12.4%; in the test on OVCAR-8 ovarian it was 16%; in the test on OVCAR-5 ovarian, 28.8%; with OVCAR-4 ovarian, 31.6%; in the test with SK-OV-3 ovarian, 41.7%. Besides, the growth with IGROV1 ovarian was 16.1%; in the test with OVCAR-3 ovarian it was -10.1% (active); with HS 578T breast it was 5.15% (active); in the test with NCI/ADR-RES ovarian it was 11.5%.

On to `CC(C)(C)N1CCC1C(N)=O` (stereo not given), for which the growth in the test on SR leukemia was 115%; in the test with RPMI-8226 leukemia, 87.5%; with OVCAR-8 ovarian, 102%; with OVCAR-5 ovarian, 48.7%; in the test on OVCAR-4 ovarian, 104%; in the test with SK-OV-3 ovarian, 104%. The growth with IGROV1 ovarian is 265%; with OVCAR-3 ovarian, 105%; in the test with HS 578T breast it was 111%; with NCI/ADR-RES ovarian, -4.51% (active).

In the case of `C=C(C)[C@@H]1CC[C@]2(C(=O)N3CCNCC3)CC[C@]3(C)[C@H](CC[C@@H]4[C@@]5(C)C/C(=C/c6ccncc6)C(=O)C(C)(C)[C@@H]5CC[C@]43C)[C@@H]12`, the growth with SR leukemia was 106%; in the test on RPMI-8226 leukemia, 98.2%; in the test with OVCAR-8 ovarian it was 98.2%; in the test on OVCAR-5 ovarian, 105%; with OVCAR-4 ovarian it was 98.9%; in the test with SK-OV-3 ovarian it was 107%. Also, the growth with IGROV1 ovarian is 103%; in the test on OVCAR-3 ovarian it was 116%; in the test with HS 578T breast, 98.4%; with NCI/ADR-RES ovarian, 109%.

For `CCN1CCN(CC(=O)N2c3cccc4cccc(c34)N(C(=O)CN3CCN(CC)CC3)C2c2cn(-c3ccccc3)nc2-c2cccc([N+](=O)[O-])c2)CC1`, the growth was -48% (active) with SR leukemia; -39.3% (active) with RPMI-8226 leukemia; -9.32% (active) in the test on OVCAR-8 ovarian; 1.54% (active) in the test with OVCAR-5 ovarian; -76.4% (active) in the test on OVCAR-4 ovarian; 115% in the test on SK-OV-3 ovarian. Moreover, the growth is -29.1% (active) in the test on IGROV1 ovarian, -70.8% (active) with OVCAR-3 ovarian, 69.6% with HS 578T breast and 47.3% in the test on NCI/ADR-RES ovarian.

For `CCn1c2ccccc2c2cc(NC(=O)Nc3ccc([N+](=O)[O-])cc3C)ccc21`, the growth was -2.84% (active) in the test on SR leukemia; -21.4% (active) in the test on RPMI-8226 leukemia; 49.9% in the test on OVCAR-8 ovarian; 57.9% with OVCAR-5 ovarian; 44.2% with OVCAR-4 ovarian; 74.9% in the test on SK-OV-3 ovarian. For the same compound, the growth with IGROV1 ovarian is 43%; in the test on OVCAR-3 ovarian it was -2.64% (active); with HS 578T breast, 52.7%; in the test on NCI/ADR-RES ovarian, 23.1%.

`Cc1csc(NC(c2ccc(Br)cc2)c2c(C)nc3ccccn23)n1` (stereo not given): the growth in the test with SR leukemia is 96.6%; in the test with RPMI-8226 leukemia, 74.7%; in the test with OVCAR-8 ovarian it was 88.6%; in the test on OVCAR-5 ovarian, 88.2%; in the test on OVCAR-4 ovarian, 81.5%; with SK-OV-3 ovarian, 85.3%. Further, the growth is 86.5% with IGROV1 ovarian, 96.7% in the test on OVCAR-3 ovarian, 84.6% in the test with HS 578T breast and 95.4% in the test with NCI/ADR-RES ovarian.

Consider `Cn1cc(-c2cnc3ccc(NC(=O)Nc4ccc(F)c(Br)c4)cc3n2)cn1`, for which the growth is 34% in the test with SR leukemia; -34.1% (active) in the test on RPMI-8226 leukemia; 7.83% (active) in the test on OVCAR-8 ovarian; 51.2% in the test with OVCAR-5 ovarian; 10.7% in the test on OVCAR-4 ovarian; 44.7% in the test with SK-OV-3 ovarian. Also, the growth in the test with IGROV1 ovarian is 32.8%; in the test on OVCAR-3 ovarian, 28.2%; with HS 578T breast it was 37.4%; with NCI/ADR-RES ovarian, 12.4%.

Consider `COc1cc(/C=N\NC(=O)CN2CCN(c3cc4c(cc3F)c(=O)c(C(=O)N/N=C/c3cc(OC)c(OC)c(OC)c3)cn4C3CC3)CC2)cc(OC)c1OC`, for which the growth was 2.97% (active) in the test on SR leukemia; 0.709% (active) in the test on RPMI-8226 leukemia; 22.4% in the test with OVCAR-8 ovarian; 19.6% in the test with OVCAR-5 ovarian; -17.7% (active) in the test with OVCAR-4 ovarian; 19.2% in the test on SK-OV-3 ovarian. Also, the growth with IGROV1 ovarian was -16.6% (active); with OVCAR-3 ovarian it was -75.2% (active); in the test on HS 578T breast, -0.587% (active); with NCI/ADR-RES ovarian it was 103%.
